The nature of assay [1]: qHTS assay to identify aromatase inhibitors - cell viability counter screen (AID 743084).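 Also: cells stimulated with testosterone during compound exposure; nearly all actives have a fitted effect of over 55% in size.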
For assay [2], the target named is Aryl hydrocarbon receptor (Homo sapiens) (UniProt P35869). Nature of the assay: qHTS assay to identify small molecule that activate the aryl hydrocarbon receptor (AhR) signaling pathway (AID 743085). Also: nearly all actives have a fitted effect of over 15% in size. Also: potency is read from the fitted curve at half-maximal effect.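 As to activation: HG2L7.5c1 human HepG2 liver cells with stably integrated DRE-driven firefly reporter; series mostly up to about 70 µM.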 In short, it runs like this:
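A multiplexed format paired cell viability (CellTiter-Fluor fluorescence) with AhR-dependent luciferase output (ONE-Glo luminescence) in the same wells of HepG2 DRE-luc cells after 24 h compound exposure at 37C.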

Assay [3] deals with Peroxisome proliferator-activated receptor gamma (Homo sapiens) (UniProt P37231). As to the kind of experiment: qHTS assay to identify small molecule agonists of the peroxisome proliferator-activated receptor gamma (PPARg) signaling pathway (AID 743094; active = well fitted activation curve with a large enough effect in the signal ratio in the repeat runs, not every such curve was filed as active; the % refers to the signal ratio). In short, it runs like this: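 HEK293H PPARg-bla cells, 5 h settle at 37C/5% CO2; compound (DMSO) 17 h, 37C; B/G FRET substrate 1 h RT; fluorescence intensity read-out. qHTS format.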
Chain of Peroxisome proliferator-activated receptor gamma (Homo sapiens) (P37231 whole entry, looked up): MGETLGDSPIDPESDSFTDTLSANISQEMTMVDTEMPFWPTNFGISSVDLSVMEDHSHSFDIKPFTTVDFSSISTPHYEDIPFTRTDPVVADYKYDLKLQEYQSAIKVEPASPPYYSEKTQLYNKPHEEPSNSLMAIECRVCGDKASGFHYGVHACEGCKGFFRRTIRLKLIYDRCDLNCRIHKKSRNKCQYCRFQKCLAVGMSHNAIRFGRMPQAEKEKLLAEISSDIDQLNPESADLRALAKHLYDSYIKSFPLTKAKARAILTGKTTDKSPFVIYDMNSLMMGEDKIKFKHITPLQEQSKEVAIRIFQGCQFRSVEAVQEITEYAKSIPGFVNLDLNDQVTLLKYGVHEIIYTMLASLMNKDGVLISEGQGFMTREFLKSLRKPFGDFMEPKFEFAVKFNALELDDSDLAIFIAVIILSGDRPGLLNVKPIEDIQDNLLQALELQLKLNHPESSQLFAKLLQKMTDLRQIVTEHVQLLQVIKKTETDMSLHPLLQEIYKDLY

Assay [4] shares this target. As to the kind of experiment: qHTS assay to identify small molecule antagonists of the peroxisome proliferator-activated receptor gamma (PPARg) signaling pathway (AID 743191; calls by dose curve; also: nearly all actives have a fitted effect of over 30% in size; also: potency is read from the fitted curve at half-maximal effect). In short, it runs like this:
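GeneBLAzer PPARg UAS-bla HEK293H cells, 5 h post-plating, exposed to compounds 17 h at 37C. LiveBLAzer B/G FRET substrate added for 1 h at room temperature; beta-lactamase reporter read by fluorescence intensity.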

A short description of assay [5]: qHTS assay for small molecule agonists of the antioxidant response element (ARE) signaling pathway (AID 743202; active = well fitted activation curve with a large enough effect in the signal ratio in the repeat runs, not every such curve was filed as active; the % refers to the signal ratio; also: potency is read from the fitted curve at half-maximal effect). In short, it runs like this:
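HepG2 ARE-bla cells; 16 h treatment at 37 C; FRET-based beta-lactamase fluorescence read after 2 h substrate incubation at room temperature.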

A short description of assay [6]: qHTS assay for small molecule agonists of the antioxidant response element (ARE) signaling pathway - cell viability counter screen (AID 743203; calls by dose curve; also: nearly all actives have a fitted effect of over 55% in size). In short, it runs like this:
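Luminescence read-out (CellTiter-Glo, 30 min at room temperature) measured cell viability in the same wells as the ARE beta-lactamase reporter. HepG2 ARE-bla cells were treated with compounds for 16 hrs at 37C/5% CO2.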

The nature of assay [7]: qHTS assay for small molecule activators of the heat shock response signaling pathway - cell viability counter screen (AID 743209). Also: nearly all actives have a fitted effect of over 50% in size. In short, it runs like this:
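HSE-bla HeLa; 1500 cells/well; overnight 37 C, 5% CO2; compound 5 h 37 C; LiveBLAzer B/G substrate 2.5 h RT; CellTiter-Glo 30 min RT; luminescence.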

Assay [8] is described as follows: qHTS assay to identify small molecule agonists of the peroxisome proliferator-activated receptor delta (PPARd) signaling pathway - cell viability counter screen (AID 743211). Also: nearly all actives have a fitted effect of over 55% in size. In short, it runs like this:
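Tox21 library compounds, delivered in DMSO, were incubated 17 h with PPARd-bla HEK293H cells; cytotoxicity was taken from CellTiter-Glo luminescence read 30 min after reagent addition.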

The nature of assay [9]: qHTS assay to identify small molecule antagonists of the peroxisome proliferator-activated receptor delta (PPARd) signaling pathway - cell viability counter screen (AID 743213). Also: nearly all actives have a fitted effect of over 50% in size. In short, it runs like this: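 HEK293H cells with the PPARd UAS-bla reporter, co-treated 17 h at 37 C with compounds and L165041 (300 nM final), were lysed with CellTiter-Glo. Luminescence indicated viable cell content.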

Assay [10] in a line: qHTS assay to identify small molecule agonists of the farnesoid-X-receptor (FXR) signaling pathway - cell viability counter screen (AID 743218). Also: nearly all actives have a fitted effect of over 45% in size. In short, it runs like this: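 Luminescence from CellTiter-Glo, read after 30 min at RT, reports viability of GeneBLAzer FXR-UAS-bla HEK 293T cells treated 16 h with compounds in the wells used for the beta-lactamase reporter.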
A short description of assay [11]: qHTS assay to identify small molecule antagonists of the farnesoid-X-receptor (FXR) signaling pathway - cell viability counter screen (AID 743221; active = well fitted cell-killing curve with a large enough effect in the repeat runs, not every such curve was filed as active; also: nearly all actives have a fitted effect of over 50% in size). In short, it runs like this: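 Cytotoxicity is taken from ATP luminescence (CellTiter-Glo, 30 min, room temperature) in FXR-bla HEK 293T cells previously incubated 16 h at 37 C with compound and chenodeoxycholic acid at 50 uM final.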

Assay [12] is described as follows: qHTS assay to identify small molecule that activate the aryl hydrocarbon receptor (AhR) signaling pathway - cell viability counter screen (AID 743086).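 Also: HepG2 liver cells carrying the AhR DRE luciferase reporter; series mostly up to about 70 µM; nearly all actives have a fitted effect of over 45% in size.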 In short, it runs like this: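 HepG2-AhR-luc (HG2L7.5c1) cells, 4000/well, treated 24 h at 37 C with compound; viability measured as CellTiter-Fluor fluorescence after 30 min in the same wells as the luciferase read.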

Assay [13] concerns the target Peroxisome proliferator-activated receptor delta (Homo sapiens) (UniProt Q03181). Nature of the assay: qHTS assay to identify small molecule agonists of the peroxisome proliferator-activated receptor delta (PPARd) signaling pathway (AID 743212; calls by dose curve). In short, it runs like this: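 Tox21 library screened in GeneBLAzer PPARd UAS-bla HEK293H cells. After compound treatment at 37 C, a FRET-based beta-lactamase substrate was applied for 2 h and fluorescence recorded.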

The target is the same in assay [14]. As to the kind of experiment: qHTS assay to identify small molecule antagonists of the peroxisome proliferator-activated receptor delta (PPARd) signaling pathway (AID 743215; active = well fitted inhibition curve with a large enough effect in the signal ratio in the repeat runs, not every such curve was filed as active; the % refers to the signal ratio;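 also: cells stimulated with agonist L165041 at 300 nM final during compound exposure; series mostly up to about 62 µM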). In short, it runs like this: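 HEK293H GeneBLAzer PPARd UAS-bla reporter cells; cpd + L165041 300 nM final, 17 h 37 C; LiveBLAzer B/G FRET substrate 2 h RT; fluorescence intensity read-out. Antagonist mode.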

Assay [15] has as its target Bile acid receptor (Homo sapiens) (UniProt Q96RI1). As to the kind of experiment: qHTS assay to identify small molecule antagonists of the farnesoid-X-receptor (FXR) signaling pathway (AID 743217; active = well fitted inhibition curve with a large enough effect in the signal ratio in the repeat runs, not every such curve was filed as active; the % refers to the signal ratio). In short, it runs like this: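 Read-out: beta-lactamase FRET fluorescence (LiveBLAzer B/G substrate, 2 h, room temperature) in GeneBLAzer FXR-UAS-bla HEK 293T cells. Compounds were co-dosed with 50 uM chenodeoxycholic acid (final) and incubated 16 h at 37 °C.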

Assay [16] has the same target. As to the kind of experiment: qHTS assay to identify small molecule agonists of the farnesoid-X-receptor (FXR) signaling pathway (AID 743220; active = well fitted activation curve with a large enough effect in the signal ratio in the repeat runs, not every such curve was filed as active; the % refers to the signal ratio). In short, it runs like this:
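FXR-UAS-bla HEK 293T cells carrying a UAS-driven beta-lactamase reporter were plated for 5 h at 37C/5% CO2, then exposed to DMSO-dissolved Tox21 10K compounds for 16 h at 37C. A LiveBLAzer B/G FRET substrate was loaded for 2 h at room temperature before fluorescence reading.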

For assay [17], the target named is Vitamin D3 receptor (Homo sapiens) (UniProt P11473). Nature of the assay: qHTS assay to identify small molecule agonists of the vitamin D receptor (VDR) signaling pathway (AID 743222; calls by dose curve). In short, it runs like this:
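Beta-lactamase reporter readout (LiveBLAzer B/G FRET, 2 h RT) in VDR-bla cells after 16 h compound treatment at 37C, 5% CO2; cells pre-incubated 4 h before pin transfer of DMSO solutions.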

Assay [18] shares this target. Nature of the assay: qHTS assay to identify small molecule antagonists of the vitamin D receptor (VDR) signaling pathway (AID 743223; active = well fitted inhibition curve with a large enough effect in the signal ratio in the repeat runs, not every such curve was filed as active; the % refers to the signal ratio). In short, it runs like this: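 Quantitative HTS in VDR-bla reporter cells stimulated with 1alpha,25-dihydroxyvitamin D3, 3 nM final. Compound exposure 16 h, 37C, 5% CO2. Read-out: beta-lactamase FRET substrate fluorescence, 2 h RT.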

The nature of assay [19]: qHTS assay to identify small molecule antagonists of the peroxisome proliferator-activated receptor gamma (PPARg) signaling pathway - cell viability counter screen (AID 743194). Also: nearly all actives have a fitted effect of over 55% in size. As to conditions: Potency: co-treated with 50 nM rosiglitazone unless noted. In short, it runs like this: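 Cytotoxicity counter screen in PPARg-bla HEK293H cells, same wells as reporter assay. Compounds plus 50 nM rosiglitazone (final) for 17 h at 37 C, then viability read by CellTiter-Glo luminescence.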

Assay [20] can be described thus: qHTS assay for small molecule activators of the heat shock response signaling pathway (AID 743210; active = well fitted activation curve with a large enough effect in the signal ratio in the repeat runs, with a control signal flat, not every such curve was filed as active; the % refers to the signal ratio;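 also: HeLa cells with beta-lactamase reporter driven by heat shock elements; series mostly up to about 63 µM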). In short, it runs like this:
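Following overnight attachment, HSE-bla HeLa cells received test compounds for 5 h at 37 C; beta-lactamase activity was then detected via FRET substrate fluorescence.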

Where “and” joins values, the source holds several entries; their conditions need not be identical. Equal values may be shown once. Results filed as inconclusive are left out. More than one record can exist for a structure, and the calls need not agree. Calls of active or inactive are those of the source. Unless noted, calls follow the shape of the dose curve; as a rule, active = well fitted curve in the direction sought with a large enough effect in the repeat runs; inconclusive = weak or mixed curves; inactive = no such curve, though single readings can be large; an effect the other way counts as inactive or inconclusive.

Chain of Aryl hydrocarbon receptor (Homo sapiens) (P35869 whole entry, looked up): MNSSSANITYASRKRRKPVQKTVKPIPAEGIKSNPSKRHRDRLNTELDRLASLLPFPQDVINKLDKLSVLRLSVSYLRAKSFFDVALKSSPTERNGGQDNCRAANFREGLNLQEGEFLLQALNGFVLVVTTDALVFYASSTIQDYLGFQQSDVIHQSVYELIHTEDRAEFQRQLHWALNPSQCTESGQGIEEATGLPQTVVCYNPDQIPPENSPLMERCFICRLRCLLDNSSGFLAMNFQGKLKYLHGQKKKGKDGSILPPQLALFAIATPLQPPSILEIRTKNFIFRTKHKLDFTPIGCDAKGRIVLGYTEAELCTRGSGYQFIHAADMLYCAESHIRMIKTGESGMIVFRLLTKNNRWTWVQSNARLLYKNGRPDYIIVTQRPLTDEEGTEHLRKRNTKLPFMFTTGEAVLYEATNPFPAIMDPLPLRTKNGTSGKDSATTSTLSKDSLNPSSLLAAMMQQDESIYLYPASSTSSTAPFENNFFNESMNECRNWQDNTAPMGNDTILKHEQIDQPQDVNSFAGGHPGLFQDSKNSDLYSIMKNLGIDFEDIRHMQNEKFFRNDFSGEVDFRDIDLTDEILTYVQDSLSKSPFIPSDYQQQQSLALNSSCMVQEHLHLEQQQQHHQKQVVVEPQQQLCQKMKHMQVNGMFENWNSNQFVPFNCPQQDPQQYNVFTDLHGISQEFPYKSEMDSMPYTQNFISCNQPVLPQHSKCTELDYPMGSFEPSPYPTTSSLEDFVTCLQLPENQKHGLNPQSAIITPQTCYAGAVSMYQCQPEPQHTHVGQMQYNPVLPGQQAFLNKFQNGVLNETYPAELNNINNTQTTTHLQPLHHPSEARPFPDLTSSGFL
Chain of Peroxisome proliferator-activated receptor delta (Homo sapiens) (Q03181 whole entry, looked up): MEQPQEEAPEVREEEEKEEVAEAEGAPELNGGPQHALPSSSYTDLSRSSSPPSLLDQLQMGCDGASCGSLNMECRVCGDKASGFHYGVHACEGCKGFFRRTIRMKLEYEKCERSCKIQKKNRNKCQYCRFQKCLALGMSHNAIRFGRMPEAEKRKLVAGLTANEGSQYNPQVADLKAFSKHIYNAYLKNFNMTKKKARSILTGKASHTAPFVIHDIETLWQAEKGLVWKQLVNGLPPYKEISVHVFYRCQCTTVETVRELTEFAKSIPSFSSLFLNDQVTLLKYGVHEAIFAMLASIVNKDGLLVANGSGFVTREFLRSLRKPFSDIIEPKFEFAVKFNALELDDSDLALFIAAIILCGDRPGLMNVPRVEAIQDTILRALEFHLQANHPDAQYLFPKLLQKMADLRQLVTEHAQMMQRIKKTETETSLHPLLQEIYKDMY
Chain of Vitamin D3 receptor (Homo sapiens) (P11473 whole entry, looked up): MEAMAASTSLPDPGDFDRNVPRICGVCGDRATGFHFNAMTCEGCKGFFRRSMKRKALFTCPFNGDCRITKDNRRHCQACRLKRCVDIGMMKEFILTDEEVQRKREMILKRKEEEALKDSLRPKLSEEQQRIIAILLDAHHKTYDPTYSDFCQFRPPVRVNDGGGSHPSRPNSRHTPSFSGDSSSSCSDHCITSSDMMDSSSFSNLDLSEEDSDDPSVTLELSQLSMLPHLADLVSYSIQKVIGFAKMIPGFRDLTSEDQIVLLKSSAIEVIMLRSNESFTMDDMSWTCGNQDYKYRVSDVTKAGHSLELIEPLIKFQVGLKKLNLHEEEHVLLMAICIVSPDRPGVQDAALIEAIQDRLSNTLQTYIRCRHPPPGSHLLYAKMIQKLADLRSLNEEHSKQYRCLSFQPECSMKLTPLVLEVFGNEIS
Chain of Bile acid receptor (Homo sapiens) (Q96RI1 whole entry, looked up): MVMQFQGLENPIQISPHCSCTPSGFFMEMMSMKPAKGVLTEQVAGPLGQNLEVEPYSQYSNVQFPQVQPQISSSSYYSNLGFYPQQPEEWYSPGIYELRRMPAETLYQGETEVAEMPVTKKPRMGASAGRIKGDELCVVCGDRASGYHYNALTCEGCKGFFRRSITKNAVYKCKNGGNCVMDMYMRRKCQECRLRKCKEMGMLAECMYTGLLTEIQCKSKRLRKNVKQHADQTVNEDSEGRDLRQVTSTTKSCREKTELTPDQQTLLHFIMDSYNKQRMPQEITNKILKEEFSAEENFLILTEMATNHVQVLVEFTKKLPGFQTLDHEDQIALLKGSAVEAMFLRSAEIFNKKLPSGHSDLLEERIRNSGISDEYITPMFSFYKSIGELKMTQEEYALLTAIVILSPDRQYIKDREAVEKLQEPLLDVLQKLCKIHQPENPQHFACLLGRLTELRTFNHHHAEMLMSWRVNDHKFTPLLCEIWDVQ

As to `O=c1nc(O)n(Cl)c(=O)n1Cl`, the Potency entry in assay [1], in assay [2], in assay [4], in assay [5], in assay [6] and in [7] was “inactive” throughout. In addition, the Potency entry in assay [8], in [9], in [10] and in assay [11] was “inactive” each time. Further, in [3], the outcome was inactive.
As for `C[N+](C)(C)Cc1ccccc1`, the Potency result in assay [1], in [2], in assay [12], in assay [5], in assay [6] and in assay [7] was “inactive” each time. Besides, the Potency result in [8], in assay [9], in assay [15], in [10], in assay [11] and in [18] was “inactive” each time. For the same compound, the compound was classed as inactive in assay [3], in assay [13], in [14], in assay [16] and in [17].
`CCCC[n+]1ccccc1`: the Potency result in assay [1], in [2], in [12], in assay [19], in assay [5] and in assay [6] was “inactive” in each case. The Potency entry in assay [7], in assay [8], in assay [9], in [10] and in [11] was “inactive” each time.
With `Nc1ccc(-c2ccc(N)c(Cl)c2)cc1Cl`, the Potency result in assay [1], in assay [12], in assay [6], in assay [7], in assay [8] and in [9] was “inactive” each time. Moreover, the Potency entry in assay [10], in assay [11] and in assay [18] was “inactive” in each case. For the same compound, the Potency in assay [2] was 7.74 µM (active) and 6.4 µM (active) and 19.3 µM (active); in assay [4], “inactive and 49 µM (active)”; in assay [5], 1.38 µM (active) and 2.02 µM (active) and 1.72 µM (active). For the same compound, the call in assay [3] and in [17] was inactive.
For `O=P1(N(CCCl)CCCl)NCCCO1` (stereo not drawn), the Potency entry in assay [1], in [2], in assay [4], in assay [5], in assay [6] and in assay [7] was “inactive” in each case. In addition, the Potency entry in [8], in [9], in [15], in [10], in [11] and in assay [18] was “inactive” each time. Also, the result in assay [3], in assay [13], in assay [14], in assay [16] and in assay [17] was inactive.
In the case of `C1CCC(NC2CCCCC2)CC1`, the Potency result in [1], in assay [2], in [4], in [5], in assay [6] and in assay [7] was “inactive” throughout. For the same compound, the Potency result in assay [8], in assay [9], in assay [10], in assay [11] and in assay [18] was “inactive” each time. Moreover, the outcome in [3], in assay [20], in assay [13], in [14] and in [17] was inactive.
For the compound `O=c1[nH]c(=O)n(Cl)c(=O)n1Cl`, the Potency result in [1], in [2], in [4], in assay [19], in assay [5] and in assay [6] was “inactive” in each case. Also, the Potency result in [7], in assay [8], in assay [9], in assay [10] and in assay [11] was “inactive” each time. Further, the compound was classed as inactive in assay [3].

The values are drawn from PubChem BioAssay (Tox21).
